In PubChem BioAssay AID588690 (Broad Institute, 2011) one finds activation data, which are given here for 21 molecules.

Hit rate of the full screen: of about 2,400 compounds, fewer than 10 were called active. Another 1% or so got no clear call; they are omitted.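 How the source made its calls: active means highest replicate activation at or above 34% and every replicate reaching that threshold; inconclusive means meets only one of the two criteria; inactive means meets neither criterion.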 Only a sample is shown.

Sequence of Protein FosB (Mus musculus) (P13346 whole entry, looked up): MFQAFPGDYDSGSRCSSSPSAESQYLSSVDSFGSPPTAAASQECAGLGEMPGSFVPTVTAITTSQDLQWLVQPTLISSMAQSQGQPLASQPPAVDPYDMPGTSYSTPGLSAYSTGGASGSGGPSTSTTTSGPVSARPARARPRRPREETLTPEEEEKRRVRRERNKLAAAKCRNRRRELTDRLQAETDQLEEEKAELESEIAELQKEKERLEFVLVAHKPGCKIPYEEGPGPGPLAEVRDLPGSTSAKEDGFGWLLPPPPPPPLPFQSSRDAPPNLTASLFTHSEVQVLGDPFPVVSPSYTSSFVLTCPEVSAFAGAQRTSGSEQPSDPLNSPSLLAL

This assay has as its target Protein FosB (Mus musculus) (UniProt P13346). As to the kind of experiment: enhancers of delta FosB homodimer–AP-1 oligo binding – biochemical, fluorescence polarization, TAMRA-CDK5 oligo, cherry-picked samples, confirmation (AID 588690).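 Further: higher polarization means more probe DNA bound by delta FosB.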 The conditions noted are these: purified delta FosB, at 24.9 µM, stronger effect = higher value, normalised: neutral wells 0, positive control 100. (Fluorescence polarisation rises when a labelled molecule tumbles more slowly, as on binding a larger partner.)
With `CN(CC(=O)Nc1ccc(Cl)cc1)C(=O)CNC(=O)c1ccc2ccccc2c1`, the activation is 6.82% (inactive).
For the molecule `C#CCOCCOCCOCCNc1nc(N2CCN(C(=O)C([C@@H](C)O)n3cc([C@@H](N)CCCCN)nn3)CC2)nc(N2CCN(C(=O)[C@H](CCCCN)n3cc(CN)nn3)CC2)n1` (stereo partly specified), the activation was -0.353% (inactive).
With `Cc1nn(Cc2ccc(Cl)cc2)c(Cl)c1/C=N/NC(=O)CNc1ccccc1F`, the activation was 1.57% (inactive).
Next, `Cc1ccc(C)c(NC(=O)C(OC(=O)c2ccc(C)s2)c2ccccc2)c1` (stereo unspecified): -0.981% (inactive); `Nc1nc(COC(=O)CCC(=O)c2ccc(Cl)cc2)nc(Nc2ccccc2)n1`: 0.207% (inactive).
Turning to `COc1ccc(Cn2c(=S)[nH]c3cc(C(=O)N4CCCCC4)ccc3c2=O)cc1`, the activation was -2.01% (inactive).
Turning to `COc1ccc(-c2cc(=O)oc3cc(OC(C)C(=O)Nc4ccc(CN5CCOCC5)cc4)ccc23)cc1` (stereo unspecified), the activation was 0.361% (inactive).
To `Cc1cc(NC(=O)CSc2nc3cc(Cl)ccc3c(=O)n2Cc2ccco2)no1` belongs 3.74% (inactive); to `O=C(Nc1nc(-c2ccc(-c3ccccc3)cc2)cs1)c1cnccn1`, 5.91% (inactive).
As to `O=C(Cn1nnc(-c2ccccc2)n1)NCc1ccc2c(c1)OCO2`, the activation is 5.36% (inactive).
Regarding `Cc1sc2ncnc(N3CCC(C(=O)Nc4nc5ccc(Cl)cc5s4)CC3)c2c1C`, the activation was 5.08% (inactive).
Next, `CC(Sc1nc(-c2ccccc2)cc(C(F)(F)F)n1)C(=O)Nc1ccc2c(c1)OCO2` (stereo unspecified): 0.405% (inactive); `COc1ccc2nc(/N=C(\N)NC(=O)Nc3ccccc3)nc(C)c2c1`: -5.43% (inactive); `COc1ccc(-n2c(SCC(=O)Nc3sc4c(c3C#N)CCCC4)nnc2-c2ccc(O)cc2)cc1`: 2.22% (inactive).
As to `O=C(Cc1nc2ccccc2[nH]c1=O)c1ccc(Cl)cc1`, the activation was 3.64% (inactive).
Next, `CCCCNC(=O)C(C)N(CCN(C)C)C(=O)CCCCCN1C(=O)NC(c2ccc(Cl)cc2)C(C(=O)OCc2ccccc2)=C1C` (stereo unspecified): 3.97% (inactive); `O=C(/C=C/c1ccc(F)cc1)NCCNC(=O)/C=C/c1ccc(F)cc1`: 5% (inactive).
To `COc1cccc(CNC(=O)c2nnn(CC(=O)Nc3cc(C)ccc3C)c2N)c1` belongs 0.657% (inactive).
Consider `CC(=O)Nc1ccc(NC(=O)C(NS(=O)(=O)c2ccc3c(c2)OCCO3)C(C)C)cc1` (stereo unspecified), for which the activation is 2.35% (inactive).
Consider `COc1ccc(NS(=O)(=O)c2ccc(NC(=O)c3ccc(N(C)S(C)(=O)=O)cc3)cc2)cc1`, for which the activation is -1.03% (inactive).
Turning to `O=C(Nc1ccc2ccccc2c1)/C(=C/c1cccc(Br)c1)NC(=O)c1ccco1`, the activation was 5.71% (inactive).
